Read-out in test [1]: E-selectin (Homo sapiens) (UniProt P16581)
Kind of test: BSK_SAg_Eselectin: BioMAP Diversity Plus: SAg Assay for Eselectin Biomarker Activity (AID 2283091). The following applies: primary human HUVEC with PBMC; actives raise or lower the signal. Summed up:
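Endpoint values derive from bidirectional fitting relative to DMSO, using ELISA-measured E-selectin in a human vascular co-culture (umbilical vein endothelium plus PBMC) sampled 24 h after dosing.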

Read-out in test [2]: Monokine induced gamma interferon (MIG), CXCL9 (gene 4283)
As to the kind of experiment: BSK_SAg_MIG: BioMAP Diversity Plus: SAg Assay for Monokine induced gamma interferon (MIG) Biomarker Activity (AID 2283092). The following applies: primary human HUVEC with PBMC; actives raise or lower the signal. Summed up: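 HUVEC plus human PBMC co-culture, chemicals dosed and MIG (CXCL9) quantified by ELISA at 24 h. Bidirectional curve fitting against DMSO as negative control and baseline, so both gain and loss of signal count as activity.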

The nature of test [3]: BSK_SAg_PBMCCytotoxicity: PBMC Cytotoxicity Assessment in the BioMAP Diversity Plus: SAg Assay (AID 2283093).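 Further: PBMC viability measured as Alamar Blue reduction fluorescence at 546/580 nm; fitted both ways against DMSO so a hit may be loss or gain of signal.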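 On AC50: PBMC superantigen activated with SEB plus TSST-1 one hour after compound addition.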 The conditions noted are these: primary human HUVEC with PBMC. Summed up: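 Alamar Blue reduction (6 h, ex/em 546/580 nm) read after 90 h culture of PBMC pre-dosed 1 h then stimulated with SEB plus TSST-1, 20 ng/mL each. Gain or loss of signal fitted relative to DMSO.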

Read-out in test [4]: Interleukin-8 (IL8), CXCL8 (gene 3576)
Kind of test: BSK_SAg_IL8: BioMAP Diversity Plus: SAg Assay for Interleukin-8 (IL8) Biomarker Activity (AID 2283094). The following applies: primary human HUVEC with PBMC; actives raise or lower the signal. Summed up: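 Primary human endothelial cells with PBMC, exposed 24 h; IL-8 determined by ELISA, analysed bidirectionally relative to DMSO.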

Test [5] in a line: BSK_SAg_Proliferation: Cell Proliferation Assessment in the BioMAP Diversity Plus: SAg Assay (AID 2283095).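 Further: relative cell number as total protein by SRB absorbance in sub-confluent culture.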 The following applies: primary human HUVEC with PBMC. Summed up:
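A human primary co-culture of umbilical vein endothelium and blood mononuclear cells receives compound; relative cell number is quantified at 96 h by SRB staining and 560 nm absorbance, with DMSO-referenced bidirectional curve fitting.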

The nature of test [6]: BSK_SAg_SRB: Viability Assessment in the BioMAP Diversity Plus: SAg Assay (AID 2283096).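 Further: cells read one day after compound addition; hits may be either gain or loss of signal compared with DMSO.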 The conditions noted are these: primary human HUVEC with PBMC. Summed up: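 SRB absorbance at 560 nm served as the viability read-out. Cells (HUVEC plus peripheral blood mononuclear cells) were TCA-fixed and stained 24 h post-dosing; activity fitted in both directions against DMSO controls.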

Test [7] concerns the target human CYP2D6, CYP2D6 (gene 1565) (UniProt P10635). Kind of test: NVS_ADME_hCYP2D6: NovaScreen (NVS) CYP450-related Enzyme Activity (ADME) Assay for human CYP2D6 (AID 2283107; active means hit-call score of the fitted dose curve at least 0.9, where 1 is the maximum). Summed up: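 Biochemical fluorescence assay, insect-cell-derived enzyme. Read at 1 h; inhibition taken from loss of signal against acetonitrile. Screened at 10 uM in duplicate, with concentration series for actives.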

Test [8] addresses human CYP19A1, CYP19A1 (gene 1588) (UniProt P11511). Kind of test: NVS_ADME_hCYP19A1: NovaScreen (NVS) CYP450-related Enzyme Activity (ADME) Assay for human CYP19A1 (AID 2283098; active means hit-call score of the fitted dose curve at least 0.9, where 1 is the maximum). Summed up:
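Primary testing was in duplicate at a single 10 uM concentration, with actives followed up in concentration-response series. Fluorescence read-out of recombinant enzyme activity at 0.5 h, cell-free. Acetonitrile was the negative-control baseline.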

In test [9] the target is human CYP2C9, CYP2C9 (gene 1559) (UniProt P11712). As to the kind of experiment: NVS_ADME_hCYP2C9: NovaScreen (NVS) CYP450-related Enzyme Activity (ADME) Assay for human CYP2C9 (AID 2283108; active means hit-call score of the fitted dose curve at least 0.9, where 1 is the maximum). On the procedure: NVS_ADME_hCYP2C9 is a biochemical, single-readout assay that uses extracted gene-proteins from SF9 in a cell-free assay. Measurements were taken 0.75 hour after chemical dosing in a 96-well plate.NVS_ADME_hCYP2C9 is one of one assay component(s) measured or calculated from the NVS_ADME_hCYP2C9 assay. It is designed to make measurements of enzyme activity, a form of enzyme reporter, as detected with fluorescence intensity signals by Fluorescence technology.Data from the assay component NVS_ADME_hCYP2C9 was analyzed into 1 assay endpoint. This assay endpoint, NVS_ADME_hCYP2C9, was analyzed in the positive analysis fitting direction relative to Acetonitrile as the negative control and baseline of activity. Using a type of enzyme reporter, loss-of-signal activity can be used to understand changes in the enzymatic activity as they relate to the gene CYP2C9. Furthermore, this assay endpoint can be referred to as a primary readout, because this assay has produced multiple assay endpoints where this one serves a enzymatic activity function. To generalize the intended target to other relatable targets, this assay endpoint is annotated to the cyp intended target family, where the subfamily is xenobiotic metabolism. […]

Structures are written as SMILES. Inconclusive results are not listed. Activity calls are given as the source filed them. How the source made its calls, unless noted: active means hit-call score of the fitted dose curve at least 0.9, where 1 is the maximum; inactive means score below 0.9.

Chain of E-selectin (Homo sapiens) (P16581 whole entry, looked up): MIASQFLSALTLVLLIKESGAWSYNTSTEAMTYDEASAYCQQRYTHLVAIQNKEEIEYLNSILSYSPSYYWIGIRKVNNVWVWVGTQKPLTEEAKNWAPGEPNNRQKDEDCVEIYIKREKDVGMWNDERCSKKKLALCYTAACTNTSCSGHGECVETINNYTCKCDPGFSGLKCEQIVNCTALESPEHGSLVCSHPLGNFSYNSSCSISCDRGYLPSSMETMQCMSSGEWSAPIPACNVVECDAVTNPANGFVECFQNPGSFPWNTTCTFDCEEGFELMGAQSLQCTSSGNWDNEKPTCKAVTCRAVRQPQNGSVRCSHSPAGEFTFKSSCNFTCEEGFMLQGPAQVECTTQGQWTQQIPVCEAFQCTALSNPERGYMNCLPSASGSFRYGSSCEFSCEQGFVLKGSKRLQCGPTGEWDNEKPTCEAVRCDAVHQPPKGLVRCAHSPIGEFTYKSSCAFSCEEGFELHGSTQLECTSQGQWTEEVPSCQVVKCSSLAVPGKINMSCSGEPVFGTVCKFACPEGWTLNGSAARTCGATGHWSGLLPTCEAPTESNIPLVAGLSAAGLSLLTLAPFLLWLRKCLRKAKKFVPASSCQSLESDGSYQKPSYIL
Chain of human CYP2D6, CYP2D6 (gene 1565) (P10635 whole entry, looked up): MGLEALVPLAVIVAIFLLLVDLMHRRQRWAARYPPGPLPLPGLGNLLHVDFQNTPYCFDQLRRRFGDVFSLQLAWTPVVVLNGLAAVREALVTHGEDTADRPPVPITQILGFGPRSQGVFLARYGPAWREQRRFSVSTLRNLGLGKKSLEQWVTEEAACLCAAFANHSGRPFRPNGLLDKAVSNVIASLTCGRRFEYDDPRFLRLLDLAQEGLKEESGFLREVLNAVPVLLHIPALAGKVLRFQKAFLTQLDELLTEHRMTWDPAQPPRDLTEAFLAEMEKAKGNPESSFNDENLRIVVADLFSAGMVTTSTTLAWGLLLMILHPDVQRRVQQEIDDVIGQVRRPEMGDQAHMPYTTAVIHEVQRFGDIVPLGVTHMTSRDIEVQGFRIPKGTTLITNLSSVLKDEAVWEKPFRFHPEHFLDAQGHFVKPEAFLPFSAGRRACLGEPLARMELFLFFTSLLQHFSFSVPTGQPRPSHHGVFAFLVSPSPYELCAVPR
Chain of human CYP19A1, CYP19A1 (gene 1588) (P11511 whole entry, looked up): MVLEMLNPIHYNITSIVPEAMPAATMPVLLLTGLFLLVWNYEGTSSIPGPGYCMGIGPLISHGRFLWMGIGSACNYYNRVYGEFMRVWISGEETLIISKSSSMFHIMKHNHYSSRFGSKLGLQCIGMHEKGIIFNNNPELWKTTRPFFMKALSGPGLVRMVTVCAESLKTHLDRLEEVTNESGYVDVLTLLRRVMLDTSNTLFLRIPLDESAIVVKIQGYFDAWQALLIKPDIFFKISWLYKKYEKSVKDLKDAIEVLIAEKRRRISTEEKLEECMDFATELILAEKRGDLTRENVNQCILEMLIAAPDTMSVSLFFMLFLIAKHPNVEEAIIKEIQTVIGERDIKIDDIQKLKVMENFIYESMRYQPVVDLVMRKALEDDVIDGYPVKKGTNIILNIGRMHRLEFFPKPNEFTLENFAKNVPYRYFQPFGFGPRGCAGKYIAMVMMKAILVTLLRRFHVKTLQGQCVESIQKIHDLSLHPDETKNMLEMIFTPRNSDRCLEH
Chain of human CYP2C9, CYP2C9 (gene 1559) (P11712 whole entry, looked up): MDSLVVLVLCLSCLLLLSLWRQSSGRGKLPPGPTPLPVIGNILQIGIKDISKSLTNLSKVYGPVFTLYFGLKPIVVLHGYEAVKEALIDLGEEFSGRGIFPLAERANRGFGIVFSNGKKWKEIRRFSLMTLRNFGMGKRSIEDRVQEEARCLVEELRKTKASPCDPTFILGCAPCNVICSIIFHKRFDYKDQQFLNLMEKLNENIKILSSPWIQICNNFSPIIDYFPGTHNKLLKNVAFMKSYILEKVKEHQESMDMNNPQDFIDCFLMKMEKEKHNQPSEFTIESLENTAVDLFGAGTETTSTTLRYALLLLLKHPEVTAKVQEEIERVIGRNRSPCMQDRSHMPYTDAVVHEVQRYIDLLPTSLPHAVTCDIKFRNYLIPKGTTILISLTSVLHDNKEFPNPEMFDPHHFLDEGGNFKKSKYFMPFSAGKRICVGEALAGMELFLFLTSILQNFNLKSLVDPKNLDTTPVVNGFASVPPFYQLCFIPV

Take `O=C(O)C(F)(F)OC(F)(F)C(F)(F)OC(F)(F)C(F)(F)OC(F)(F)F`: the result in [1], in [2], in test [3], in test [4], in [5] and in test [6] was inactive.
On to `O=C(O)C(F)(F)C(F)(F)C(F)(F)OC(F)(F)F`, for which the outcome in test [1], in test [2], in [3], in test [4], in test [5] and in test [6] was inactive.
Consider `CCOC(=O)CC(=O)C(F)(F)C(F)(F)F`, for which the outcome in [1], in test [2], in [3], in test [4], in test [5] and in test [6] was inactive.
With `O=C(Cl)C(F)(F)C(F)(F)C(F)(F)C(F)(F)C(F)(F)C(F)(F)F`, the result in test [1], in test [2], in test [3], in [4], in [5] and in [6] was inactive.
Consider `CC1=CC2C3C=CC(C3)C2C1C` (configuration not stated), for which the result in [1], in test [2], in [3], in test [4], in test [5] and in [6] was inactive. The concentration at half-maximal activity (AC50) in test [7] is 2.84 µM (active).
Turning to `O=C(c1ccccc1)c1ccc(O)cc1O`, the result in test [1], in test [2], in test [3], in test [4], in [5] and in [6] was inactive. The AC50 in [7] was 5 µM (active).
`C=C(C)C(=O)OCC(F)(F)C(F)(F)C(F)(F)C(F)F`: the outcome in test [1], in [2], in test [3], in [4], in test [5] and in test [6] was inactive.
With `C[Si](Cl)(Cl)CCC(F)(F)C(F)(F)C(F)(F)C(F)(F)C(F)(F)C(F)(F)F`, the outcome in test [1], in [2], in [3], in test [4], in [5] and in [6] was inactive.
For `Nc1cc([N+](=O)[O-])cc(Cl)c1O`, the result in test [1], in test [2], in [3], in [4], in test [5] and in test [6] was inactive.
Regarding `CCOC(OCC)OCC`, the call in test [8] was inactive.
Take `C[C@]12CC[C@H]3C(=CCc4cc(O)ccc43)[C@@H]1CCC2=O`: the result in test [1], in test [2], in test [3], in test [4], in [5] and in test [6] was inactive. In addition, the compound was called inactive in [7].
As to `OCC(O)CC(F)(F)C(F)(F)C(F)(F)C(F)(F)F` (configuration not stated), the result in test [1], in [2], in [3], in test [4], in [5] and in test [6] was inactive.
`O=C1C=CC(=O)N1c1ccc(Cc2ccc(N3C(=O)C=CC3=O)cc2)cc1`: the AC50 in [1] is 6.88 µM (active); in test [2], 13 µM (active); in [3] it was 7.25 µM (active); in test [4], 4.35 µM (active); in test [5], 3.92 µM (active); in [6] it was 20 µM (active).
For `O=C(O)C(F)(F)C(F)(F)C(F)(F)C(F)(F)C(F)(F)C(F)(F)C(F)F`, the result in test [1], in test [2], in [3], in [4], in test [5] and in [6] was inactive.
As to `NCC(F)(F)C(F)(F)C(F)(F)C(F)(F)C(F)(F)C(F)(F)C(F)(F)C(F)(F)F`, the outcome in [1], in [2], in test [3], in test [4], in test [5] and in [6] was inactive.
On to `CC(C)=CCCC(C)O` (configuration not stated), for which the result in test [7] and in test [9] was inactive.
Turning to `NC(O)(C(F)(F)F)C(F)(F)F`, the result in test [1], in test [2], in test [3], in [4], in test [5] and in test [6] was inactive.
Regarding `CCN(CC)c1ccc(C=O)c(O)c1`, the outcome in test [1], in test [2], in [3], in test [4], in test [5] and in test [6] was inactive.

The values are drawn from PubChem BioAssay (EPA / NIEHS).
